Bioassay records (PubChem)
NPC1 prom act – qHTS Assay for NPC1 Promoter Activators | Huh7 NPC1 promoter luciferase reporter, 24 h | Potency, µM (highest dose often 9.22 µM), for the others: at the top dose activation, usual class: activators | 320,000 compounds, 2.4% hits; also: % of control where 0% means no effect; nearly all actives have a fitted effect of over 60% in size
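Quantitative HTS used a cell-based reporter: Huh7 cells stably bearing the NPC1 promoter upstream of luciferase were treated with compounds for 24 h, and promoter activation was read as luminescence.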
FLuc modulator – qHTS profiling assay for firefly luciferase inhibitor/activator using purifed enzyme and Km concentrations of substrates (counterscreen for miR-21 project). Luciferin 4-monooxygenase (Photinus pyralis), P08659. purified FLuc, Km substrates, luminescence inhibition. Potency, µM (series often up to 57.5 µM), for the others: top-dose activity change, negative = inhibition, most hits filed as inhibitors. 360,000 compounds, 6.9% hits;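 also: plate controls were vehicle for no effect and reference inhibitor for full effect; nearly all actives have a fitted effect of over 55% in size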
Target sequence (P08659 whole entry, looked up): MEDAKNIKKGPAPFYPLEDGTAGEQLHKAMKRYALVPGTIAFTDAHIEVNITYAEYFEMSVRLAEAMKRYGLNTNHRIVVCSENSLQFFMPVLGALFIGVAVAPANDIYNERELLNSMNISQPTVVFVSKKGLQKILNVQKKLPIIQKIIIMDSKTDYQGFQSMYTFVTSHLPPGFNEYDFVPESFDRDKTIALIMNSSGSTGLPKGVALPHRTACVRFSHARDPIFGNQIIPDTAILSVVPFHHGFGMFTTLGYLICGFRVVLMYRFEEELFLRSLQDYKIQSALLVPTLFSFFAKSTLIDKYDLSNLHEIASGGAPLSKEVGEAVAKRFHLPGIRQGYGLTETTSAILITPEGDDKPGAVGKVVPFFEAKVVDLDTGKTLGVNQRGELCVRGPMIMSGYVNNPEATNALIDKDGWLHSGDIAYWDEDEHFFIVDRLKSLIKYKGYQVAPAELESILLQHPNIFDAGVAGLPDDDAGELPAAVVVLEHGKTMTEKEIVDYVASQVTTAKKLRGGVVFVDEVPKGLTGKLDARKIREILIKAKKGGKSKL
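Purified P. pyralis luciferase, 10 nM final, with Km-level 10 uM D-luciferin and 10 uM ATP in 50 mM Tris acetate pH 7.5, 10 mM Mg acetate, 0.01% Tween-20, 0.05% BSA; 6-point qHTS titration about 60 µM downward; luminescence read.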
SMN2 splice up – qHTS Assay for Enhancers of SMN2 Splice Variant Expression; 210,000 compounds, 2.8% hits; Potency, µM (highest dose often 46.1 µM), for the others: top-dose activity change, positive = activation, most hits filed as activators; AID 1458, 2008; HEK293 SMN2-luciferase splicing reporter, luminescence, 30-36 h; also: % of control where 0% means no effect; nearly all actives have a fitted effect of over 55% in size
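HEK293 cells carry an SMN2 […]–luciferase reporter in which exon 7 inclusion puts luciferase in frame. Cells were plated 10-12 h before compound addition, then incubated 30-36 h at 37C. ONE-Glo luminescence was read; sodium butyrate at 4.5 mM final served as control.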
ELG1 genotoxic – qHTS screen for small molecules that induce genotoxicity in human embryonic kidney (HEK293T) cells expressing luciferase-tagged ELG1; HEK293T ELG1-luciferase reporter, luminescence, 16 h; 330,000 compounds, 1.3% hits; Potency, µM (doses to about 46 µM), for inactives: at the top dose activity change, positive = activation, usual class: activators; also: % of control where 0% means no effect; nearly all actives have a fitted effect of over 60% in size
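Step 1: seed 2,000 HEK293T ELG1-luciferase cells per well. Step 2: add compound or DMSO, incubate 16 hr at 37 °C. Step 3: ONE-Glo, 30 min at room temperature, read luminescence.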
Rab9 promoter act – qHTS Assay for Rab9 Promoter Activators; Huh7 Rab9 promoter-luciferase reporter, luminescence, 24 h; Potency, µM (highest dose often 9.22 µM), for inactives: at the highest dose activation, negative = inhibition, hits mostly activators; 320,000 compounds, 2.8% hits; also: % of control where 0% means no effect; nearly all actives have a fitted effect of over 60% in size
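Luciferase signal after 10 min detection reagent at ambient indicates Rab9 promoter upregulation; stably transfected Huh7 cells were treated 24 h with compound in DMSO at 37 °C, 5% CO2.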
Numbers without * were called inactive; ? = inconclusive; · = not tested or not shown; ! = not confirmed by another sample; [ ] = another dose, or the depositor's remark. Compounds with a hit are over-represented: about 7.4% of the library has one in this group of screens. Calls follow the shape of the dose curve; as a rule, active = well fitted curve in the direction sought with a large enough effect; inconclusive = small, poorly fitted or top-dose-only effect, or another doubt; inactive = no such curve, though single readings can be large; an effect the other way counts as inactive or inconclusive. Potency is read from the fitted curve at half-maximal effect.

SMILES	NPC1 prom act	FLuc modulator	SMN2 splice up	ELG1 genotoxic	Rab9 promoter act
C/C=C\C=C/C(=O)Nc1cccc(C2=NOC3(C2)C[C@H](C(N)=O)N(C(=O)c2ccc(OC)cc2)C3)c1 (some centres undefined)	1.6%	15.1µM*	·	5.0%	-2.0%
Cc1ccc(-c2nc(CCNC(=O)c3ccco3)cs2)cc1	-9.7%	16.9µM*	·	-8.7%	-1.9%
COCCn1c(SCC(=O)NC(=O)NC2CCCC2)nc2ccccc2c1=O	0.5%	-0.5%	·	-3.9%	-4.5%
CNS(=O)(=O)c1ccc(NC(=O)Nc2cccc(F)c2)cc1	12.0%	19µM*	·	1.4%	?
O=C(Cc1ccccc1)Nc1ccc(C(=O)NCc2ccccc2)cc1	-2.6%	-0.9%	·	3.8%	0.3%
O=C1CN(C(=O)COC(=O)CNS(=O)(=O)/C=C/c2ccccc2)c2ccccc2N1	-4.0%	-2.5%	1.3%	-4.3%	6.5%
COc1ccc(/C=N/Nc2cc(OC)ncn2)cc1	3.55µM*	0.953µM*	·	1.84µM*	1µM*
Cc1ccc(C(=O)Nc2cnc3ccccn3c2=O)cc1	2.24µM*	16.9µM*	11.2µM*	4.61µM*	1.58µM*
CC12CCC(C(=O)NC(c3ccccc3)c3ccccc3)(OC1=O)C2(C)C (centres undefined)	1.0%	6.0%	-4.3%	4.3%	2.1%
NNC(=S)Nc1cccc(-c2n[nH]c(=S)o2)c1	0.2%	-13.4%	·	-2.2%	-0.1%
COc1ccc(OC)c(CCNC(=O)c2cc3cccc4c3n2CC(C)S4)c1 (centres undefined)	·	1.9%	·	·	·
COc1ccc(-c2cc(C(=O)N3CCOCC3)c3ccccc3n2)cc1OC	-1.9%	?	·	-2.9%	-5.2%
CCCc1cc(C(=O)N/N=C/c2cccn2C)cs1	?	16.9µM*	·	18.3µM*	?
COc1ccc(C2Nc3ccccc3C(=O)N2c2ccc(C)cc2)cc1Cn1nc(C)c([N+](=O)[O-])c1C (centres undefined)	?	-17.1%	·	?	?
O=C(COc1ccc(Cl)cc1Cl)NC(=O)N1CCCCC1	25.2%	3.38µM*	2.24µM*	2.91µM*	?
CCOC(=O)c1ccc(CC2S/C(=C(\C#N)C(C)=O)NC2=O)cc1 (centres undefined)	1.0%	?	18.0%	?	-3.4%
COc1ccc(N/C=C/C(=O)c2ccccc2)cc1	0.316µM*	0.12µM*	·	0.411µM*	0.126µM*
COc1ccc(-c2ccc3oc(-c4ccsc4)c(-c4ccc(Br)nc4)c3c2)cc1	·	·	·	19.1%	·
S=C(NCCc1ccccc1)N1CCN(C2CCCCC2)CC1	0.4%	-8.2%	7.4%	0.1%	-4.2%
C/C(=N\NC(=O)c1cc2c(s1)CCC(C)C2)c1ccncc1 (centres undefined)	3.3%	9.53µM*	26.6%	7.5%	13.0%
Brc1ccc(-c2csc(/N=C/N3CCOCC3)n2)cc1	?	15.1µM*	8.7%	18.4µM*	?
O=C(COc1ccccc1-c1nnc(-c2ccccc2)o1)Nc1ccc(Br)cc1F	·	4.78µM*	·	·	·
O=C(CCSc1ccccc1)N1CCOCC1	2.82µM*	19µM*	12.6µM*	8.2µM*	2.82µM*
O=C(N/N=C/c1ccc(O)cc1)c1csc2c1CCCC2	22.5%	13.5µM*	29.7%	8.9%	23.1%
CCOC(=O)c1ccc(NC(=O)C2=C(C)Nc3nc(SCc4ccc(Cl)cc4)nn3C2c2ccc(C)cc2)cc1 (centres undefined)	·	1.0%	-0.7%	·	·
SMILES	NPC1 prom act	FLuc modulator	SMN2 splice up	ELG1 genotoxic	Rab9 promoter act
COc1cccc(O)c1CN1CCC(n2nccc2NC(=O)c2ccc3c(c2)OCO3)CC1	-0.6%	4.5%	·	-3.7%	2.8%
CCn1c(C)nc2c(C)[n+](CC(=O)c3ccc(Br)cc3)ccc21	1.12µM*	?	7.1%	1.83µM*	1µM*
O=C(O)c1cccc2c(/C=N/Nc3ccccn3)c[nH]c12	?	8.49µM*	·	8.3%	2.82µM*
CN(C)S(=O)(=O)c1ccc(C(=O)Nc2nc(-c3ccccc3)c(C(=O)c3ccccc3)s2)cc1	3.8%	-3.2%	-56.2%	-1.5%	1.6%
O=C(CCc1nnc(CCCCc2ccccc2)o1)NCCN1CCOC1=O	1.8%	16.9µM*	·	15.1%	0.2%
Cc1ccc(C(=O)c2cc3ccccc3o2)cc1C	2.24µM*	4.78µM*	?	16.4µM*	3.55µM*
COc1cc(OC)cc(C(=O)NCCn2ccc3ccccc32)c1	12.0%	-7.4%	-2.9%	-7.4%	5.8%
CSc1cccc(CN2CCN(CCC(C)C)C(CCO)C2)c1 (centres undefined)	-1.1%	-1.3%	·	-2.4%	4.5%
CCN(c1ccc(NC(=O)COC(=O)C(C)N=C2NS(=O)(=O)c3ccccc32)cc1)C(C)C (centres undefined)	-0.9%	-19.2%	·	3.2%	9.5%
COc1ccccc1/C=N/N(C(C)=O)c1nc(-c2ccc(F)cc2)cs1	?	-0.4%	?	?	6.31µM*
FC(F)(F)c1cnc(-c2cnc(-c3ccncc3)nc2)c(Cl)c1	?	?	24.5%	1.9%	3.16µM*
CCc1ccccc1NC(=O)Nc1cccc(F)c1	-3.6%	?	-3.9%	-4.7%	0.9%
COc1ccc(C(=O)Nc2cc(C(=O)O)cc(C(=O)O)c2)cc1Cl	-5.5%	-0.8%	2.7%	-3.6%	-9.4%
COc1ccccc1C(=O)Nc1ccc(C(=O)/C=C/c2cccs2)cc1	-2.3%	-18.5%	-14.5%	0.9%	-9.3%
CCN(CC)c1ccc(/C=N/NC(=O)c2nnn(-c3nonc3N)c2C(C)C)c(O)c1	-13.9%	19µM*	·	-10.3%	-33.9%
Cc1ccc(C(=O)NCc2ccc(F)cc2)cc1NC1=NC2CS(=O)(=O)CC2S1 (centres undefined)	-6.3%	-1.3%	·	0.0%	0.2%
O=C(CCc1nnc(CCCc2ccccc2)o1)NCCN1CCOC1=O	-2.1%	2.5%	11.1%	-0.5%	0.3%
COc1cc([N+](=O)[O-])ccc1N=Nc1c(N)[nH]n(-c2ccccc2)c1=O	10.9%	?	26.8%	0.7%	?
O=C(NC1CCCCC1)c1cc(-c2ccc(Cl)cc2)on1	29.9%	3.0%	·	7.7%	25.8%
Cc1ccc(C(=O)/C=C\Nc2ccc(C)c(C)c2)cc1	2µM*	2.13µM*	11.2µM*	?	1.58µM*
CCOc1ccc(OCCSc2ccc(S(=O)(=O)N3CCN(C)CC3)cn2)cc1	-0.7%	-13.9%	·	-3.9%	-3.2%
O=C(/C=C/c1ccccc1)C1=C(O)C(=O)N(CCO)C1c1ccccc1[N+](=O)[O-] (centres undefined)	1.2%	?	13.2%	-2.7%	19.7%
Cc1ccc2nc(-c3ccc(NC(=O)C(C)N4C(=O)c5ccccc5C4=O)cc3)sc2c1 (centres undefined)	?	8.49µM*	11.2µM*	?	29.1%
CN1C(=O)/C(=C/c2ccc(OCc3ccc(C(=O)O)cc3)c(Cl)c2)NC1=S	-0.7%	-5.8%	·	-3.6%	-3.6%
NCCCCC(NC(CCc1ccccc1)C(=O)O)C(=O)N1CCCC1C(=O)O (centres undefined)	·	·	-4.9%	·	·
COc1ccc(C(=O)Nc2ccc(NC(=O)c3cccs3)cn2)cc1	10.2%	-15.5%	·	?	4.0%
O=C(Nc1nnc(S(=O)(=O)Nc2ccccc2)s1)c1ccccc1Cl	-2.6%	9.53µM*!	·	3.4%	-2.3%
CCOC(=O)N1CCC(NC(=O)c2cc(-c3ccc(OC)cc3)nc3ccccc23)CC1	-0.9%	4.78µM*	·	-4.5%	10.1%
COc1cccc(C(=O)NC2=NCCS2)c1	1µM*	6.01µM*	2µM*	?	0.562µM*
